In the library only some 1.2% were active in any assay of this set; here they are far more common.
Mm-Cpn inhibitor: Inhibitors of TCP-1 ring complex (TRiC) of Methanococcus maripaludis (MmCpn): qHTS; purified Mm-Cpn ATPase, ADP Transcreener TR-FRET; Chaperonin Mm-Cpn (Methanococcus maripaludis); 330,000 tested, 0.031% active; Potency, µM (doses to about 76.9 µM), for inactives: at the highest dose activity, negative = inhibition, hits mostly inhibitors; also: potency is read from the fitted curve at half-maximal effect; % is scaled to controls: 0 for no effect and ±100 for the full control effect; nearly all actives have a fitted effect of over 80% in size
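ATPase turnover read by TR-FRET ADP competition (Eu cryptate antibody/ADP-d2, 665/590 nm): 10uM ATP final, 25nM Mm-CPN final, 30 min 37degC after 10-min compound preincubation, pH 7.4 Tris/KCl/MgCl2/DTT buffer.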
gsp antag: qHTS for Antagonists of gsp, the Etiologic Mutation Responsible for Fibrous Dysplasia/McCune-Albright Syndrome: qHTS | gsp-mutant cells, cAMP HTRF, 30 min | Potency, µM (titrated, usually from 76.9 µM), without a hit: top-dose activity change, negative = inhibition, most hits filed as inhibitors | 340,000 tested, 0.4% active | AID 624288, 2012; calls by dose curve; cell line not stated here;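 also: intracellular cAMP measured with PDE inhibitor Ro 20-1724 present during compound exposure; potency is read from the fitted curve at half-maximal effect; % is scaled to controls: 0 for no effect and ±100 for the full control effect; nearly all actives have a fitted effect of over 65% in size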
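HTRF cAMP measurement after 30 min RT detection following 30 min, 37C compound treatment alongside […] (added as 300 uM solution) in G418-selected cells seeded at 2000/well and grown 16–24 h.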
gsp ag: qHTS for Agonist of gsp, the Etiologic Mutation Responsible for Fibrous Dysplasia/McCune-Albright Syndrome: qHTS; gsp mutant cells, cAMP HTRF, 30 min; AID 624287, 2012; 340,000 tested, 0.13% active; Potency, µM (top dose mostly 76.9 µM), for the others: at the top dose activation (cAMP increase), most hits filed as activators; active = well fitted activation curve with a large enough effect; inconclusive = small, poorly fitted or top-dose-only effect, or another doubt; inactive = no such curve, though single readings can be large or run the other way; cell line not stated here;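 also: phosphodiesterase inhibitor Ro 20-1724 added with compounds to block cAMP breakdown; potency is read from the fitted curve at half-maximal effect; nearly all actives have a fitted effect of over 60% in size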
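Cells in DMEM/10% FBS with G418 were pretreated with compounds in DMSO plus […] (300 uM stock) for 30 min at 37C. cAMP was measured by HTRF (cAMP-d2 plus anti-cAMP antibody-K) after 30 min at room temperature.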
CCT chaperon mod: High-Throughput Screening for Modulators of Cytosolic Chaperonin Activity; activity change, % (test concentration not listed), hits read low; purified chaperonin ATPase assay, HTRF ADP detection, 30 min; 360,000 tested, 0.3% active; in the data active = activity change below about -30%; also: % is scaled to controls: 0 for no effect and ±100 for the full control effect
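First, chaperonin was dispensed at 40 nM or 20 nM final depending on batch activity. Next, compounds were pinned at 76 uM and ATP added at 10 uM. After 30 min at 37 °C, ADP detection reagents ran 30 min at ambient temperature.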
RXFP1 antag: qHTS Assay for Antagonists of the Relaxin Receptor RXFP1; AID 1259400, 2018; 350,000 tested, 0.59% active; Relaxin receptor 1 (Homo sapiens), Q9HBX9; activity change, negative = inhibition, % at 57.5 µM; HEK293-RXFP1, relaxin-stimulated cAMP HTRF, 30 min; stronger effect = lower value;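 active = activity change of -60% or lower, but not beyond a set lower limit; inconclusive = change between -60% and -40%, or beyond the set limit; inactive = change above -40%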; also: % is scaled to controls: 0 for no effect and ±100 for the full control effect
RXFP1 ag: qHTS Assay for Agonists of the Relaxin Receptor RXFP1 | AID 2676, 2010 | Relaxin receptor 1 (Homo sapiens), Q9HBX9 | HEK293T-RXFP1 cAMP TR-FRET, 30 min; response scale: percent of porcine relaxin response, buffer zero | Potency, µM (series often up to 57.5 µM), without a hit: at the highest dose activation, most hits filed as activators | 370,000 tested, 0.3% active; also: potency is read from the fitted curve at half-maximal effect; % is scaled to controls: 0 for no effect and ±100 for the full control effect; nearly all actives have a fitted effect of over 60% in size
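Agonist response is measured as cAMP accumulation in an RXFP1-transfected HEK293T line under PDE4 inhibition. Values are scaled between buffer-only and 29 nM porcine relaxin, and EC50s come from standard Hill equation fits.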
Starred values were filed as active, the others as inactive; ? = inconclusive; . = no result shown; [ ] = remark or other dose. Unless noted, calls follow the shape of the dose curve; as a rule, active = well fitted curve in the direction sought with a large enough effect; inconclusive = small, poorly fitted or top-dose-only effect, or another doubt; inactive = no such curve, though single readings can be large; an effect the other way counts as inactive or inconclusive.

SMILES | Mm-Cpn inhibitor | gsp antag | gsp ag | CCT chaperon mod | RXFP1 antag | RXFP1 ag
COc1ccc(-n2c(=S)[nH]c3cc(C(=O)Nc4ccccc4OC)ccc3c2=O)c(OC)c1 | 3.3% | 28.2µM* | 3.8%[15.4 µM] | -1.4 | -18.7 | -1.2%
CC(=O)c1cccc(NC(=O)c2sc(-n3nc(C)c(Cc4ccccc4)c3C)nc2C)c1 | . | . | . | . | 1.1 | 18.0%
COc1ccc(-c2[nH]c(-c3ccccc3)nc2SCC(=O)Nc2ccc3c(c2)OCO3)cc1 | . | . | . | . | -25.3 | -0.4%
Cc1ccccc1OCCC(=O)OCC(=O)NCCNC(=O)COC(=O)CCOc1ccccc1C | 0.4% | -0.6% | 4.6%[15.4 µM] | 0.3 | -73.1* | -0.9%
CC(=O)C[C@H]1[C@H](O[C@H]2[C@H](OC(C)C(=O)N[C@@H](C)C(=O)N[C@H](CCC(=O)N[C@@H](CCCCN)C(=O)N[C@H](C)C(=O)O)C(N)=O)[C@@H](NC(=O)O)C(O)O[C@@H]2CO)O[C@H](CO)[C@@H](O)[C@@H]1O (stereo not given in full) | . | . | . | . | 18.9 | .
CC1(C)Cc2c(sc3ncnc(NN)c23)CO1 | 1.5% | 5.1% | ? | -4.4 | 8.6 | 12.6µM*
Cc1cccc(NC(=O)Cn2cc(C(=O)C3CCCCC3)c3ccccc32)c1C | . | . | . | . | 2.4 | 6.3%
CC1(C)CC(=O)C/C(=N\NC(=O)C2CC2c2ccccc2)C1 (stereo not given) | 1.8% | 7.1% | -2.7% | -1.8 | -3.2 | -1.2%
CN1CCN(c2ccc(NC(=O)COc3ccccc3[N+](=O)[O-])cc2)CC1 | -3.7% | . | -1.2%[15.4 µM] | -1.4 | -3.0 | -0.4%
CCOC(=O)c1c(NC(=O)CSc2nnc(-c3ccco3)o2)sc(C)c1C | -3.5% | 6.4% | -2.2% | -1.9 | -6.1 | 2.8%
CCCCOC(=O)CSC1=C(C#N)C(c2ccccc2OCC)C(C#N)C(=O)N1 (stereo not given) | 3.3% | 31.6µM* | 28.5% | 0.3 | 40.8 | 2.3%
COC(=O)c1sc(N2C(=O)C(O)=C(C(=O)c3ccc(C)o3)C2c2cccs2)nc1C (stereo not given) | ? | -33.1% | ? | -4.6 | -20.5 | 12.6µM*
COc1ccc(-c2csc(N(CCCN(C)C)C(=O)c3ccccc3C)n2)cc1 | -0.6% | 32.5% | 10.2% | 1.4 | -61.7* | -0.5%
CC(C)c1nn2c(=O)cc(COC(=O)c3ccc(NC(=O)c4ccccc4Cl)cc3)nc2s1 | . | . | . | . | -4.2 | 5.9%
COc1ccc2cc1Oc1cc3c(cc1OC)CC[N+](C)(C)[C@H]3Cc1ccc(cc1)Oc1c(OC)c(OC)cc3c1[C@@H](C2)[N+](C)(C)CC3 | . | . | . | . | 9.8 | .
CCOC(=O)N1CCN(C(=O)c2cc3c(s2)-c2ccccc2OC3)CC1 | -18.5% | -6.1% | 14.4% | 0.1 | . | ?
Cc1ccc2nc(-c3ccc(SCC(=O)N4CCc5ccccc54)nc3)[nH]c2c1 | -1.8% | -13.6% | -6.2% | -43.6* | -1.7 | -0.2%
COc1cccc(NC(=O)c2cc(CN3CCOCC3)on2)c1 | . | . | . | . | 8.1 | -1.1%
Cc1ccc(CNC(=O)c2nc(S(=O)(=O)Cc3ccc(C)cc3)ncc2Cl)cc1 | . | . | . | . | . | 1.4%
CN(C)S(=O)(=O)Oc1cccc(C(=O)Nc2cccc(Cl)c2)c1 | 2.3% | 28.2µM* | -29.8% | -1.7 | -4.1 | -3.2%
CCOC(=O)C1=C(O)/C(=C/c2cccc(OC)c2O)N=C1C | -10.4% | -21.4% | -52.4% | 1.5 | -63.5* | -0.9%
Cc1cccc(NC(=O)c2ccc3nccnc3c2)n1 | 1.9% | -0.5% | ? | -49.9* | 0.0 | 5.2%
CCOc1ccc(-c2[nH]ncc2Oc2ccccc2OCC)c(O)c1 | 2.5% | -1.3% | 2.5% | -73.5* | -21.4 | 1.5%
CCc1ccc(NC(=O)N(Cc2cn(CC)c3ccccc23)C2CCCCC2)cc1 | . | . | . | . | . | -0.7%
OCC[C@H]1C[C@H](O)[C@@H](O)[C@]2(CCCO2)O1 | . | 10.8% | 3.4% | -64.8* | . | .
COc1cc(C(C)=O)ccc1OCC(=O)Nc1ccc(Cl)c(S(=O)(=O)N2CCOCC2)c1 | -9.3% | ? | -8.5% | -98.1* | ? | -0.4%

Source: PubChem BioAssay (National Center for Advancing Translational Sciences (NCATS))
